# From the supplement of paper PMC12636033
# ± gives the standard deviation of the averaged measurements. Over roughly 33,000 sequences, “E-score (rank enrichment, -0.5 to 0.5)” has its median near -0.0028; the highest 2% begin near 0.23. For the sample, the highest values were picked, then their nearest neighbours and some sequences at random.
# Tested on: 2Sb-muMax20 (muMax20 with two 1,3-bis(methyl)benzene Cys staples, A13C/A17C and Q88C/A92C, C-terminal Lys)
# Assay: PBM 8-mer E-score (E-score (rank enrichment, -0.5 to 0.5)); higher = stronger preferential binding
# Method: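 Protein binding microarray (universal PBM chip covering all 10-mers in fixed probe flanks) with chemically synthesized human Max(13-93) bHLH-LZ analogs (not full-length Max) bearing noncanonical residues (hArg, Tha, Aib, Nle at 65) and aromatic Cys staples. Read-out per 8-mer (and its reverse complement): E-score (rank-based enrichment, -0.5 to 0.5) and Z-score of median probe intensity.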
row,Sequence,PBM 8-mer E-score
1,CATCCCCA,0.141 ± 0.047
2,CCCATAAC,0.128 ± 0.0013
3,GGGTACAA,0.0409 ± 0.026
4,CACGCGTA,0.199 ± 0.021
5,ACGAGGGG,0.0607 ± 0.017
6,AGGGTTGC,-0.0164 ± 0.024
7,AGCAGGCT,-0.169 ± 0.016
8,ATCAATTA,0.27 ± 0.01
9,AGAAATAC,0.0203 ± 0.03
10,CTTACACC,-0.035 ± 0.078
11,ATTAAATA,0.208 ± 0.023
12,ACCTAGGA,0.0803 ± 0.054
13,AACGAGTG,-0.131 ± 0.02
14,CTACAAGC,-0.00747 ± 0.0035
15,CACCTATA,0.232 ± 0.056
16,CAGTTCAG,0.0182 ± 0.11
17,GGGAAGGA,0.0711 ± 0.073
18,CGGTATTC,-0.204 ± 0.072
19,ACCACCCA,0.073 ± 0.062
20,AATACGGA,0.0895 ± 0.071
21,AATTCCAG,0.0496 ± 0.043
22,ACATTCCA,-0.0113 ± 0.025
23,ACCCATAC,0.119 ± 0.051

row,Sequence,PBM 8-mer E-score
1,ACAACCAG,0.144 ± 0.037
2,GTATTATA,0.238 ± 0.024
3,AATGGGTA,0.039 ± 0.0031
4,CAAGCATC,-0.0457 ± 0.013
5,ACATATAC,0.137 ± 0.0056
6,GACTGCCA,-0.0667 ± 0.023
7,AATTGTAA,0.165 ± 0.011
8,AAATTGGG,0.211 ± 0.011
9,GAAGTTTA,-0.0783 ± 0.12
10,ATGAGGGA,0.191 ± 0.062
11,CCTCCACC,0.0772 ± 0.089
12,ATATTACA,0.173 ± 0.13
13,ACACGAGG,0.0366 ± 0.063
14,GATAATTA,0.0844 ± 0.0069
15,CCAGGTGA,-0.197 ± 0.057
16,ACAAGAAC,0.152 ± 0.045
17,CATCCATG,-0.0304 ± 0.072
18,ACGTGTTA,0.269 ± 0.0048
19,AACCGTGC,-0.0303 ± 0.0035
20,CACAAGTC,-0.0773 ± 0.025
21,GATTTCCC,0.0913 ± 0.071
22,ATAGGGTA,0.123 ± 0.025
23,CCGCTGGC,-0.26 ± 0.0032

row,Sequence,PBM 8-mer E-score
1,CGGTAAGA,0.00167 ± 0.075
2,CAATAGGG,0.0594 ± 0.051
3,CCCCACCC,0.282 ± 0.076
4,AAGGAATC,-0.0571 ± 0.08
5,GATGATTA,-0.00815 ± 0.038
6,GAAGGCGC,-0.0372 ± 0.063
7,CATAGGAA,0.0608 ± 0.002
8,CTGTAGAA,0.0722 ± 0.0078
9,ACCCCAGT,0.336 ± 0.028
10,GCGAACCA,-0.037 ± 0.021
11,GGCCACAA,-0.0539 ± 0.0061
12,AACCACGG,-0.276 ± 0.0092
13,AACCATTA,0.276 ± 0.005
14,AGGTGCGG,0.0251 ± 0.022
15,GTGGGGAA,0.293 ± 0.012
16,GTATAAAA,0.247 ± 0.042
17,TACTTCAA,0.265 ± 0.047
18,ATAAGACC,0.114 ± 0.078
19,AATGGGGA,0.143 ± 0.0043
20,AGTGGGTA,0.121 ± 0.042
21,CGTGCATA,0.165 ± 0.016
22,ATCAGAAT,-0.0334 ± 0.0022
23,AGAGCCAT,-0.0498 ± 0.022

row,Sequence,PBM 8-mer E-score
1,ATAATTTG,0.132 ± 0.036
2,CGTTTAGC,0.00586 ± 0.16
3,ACTTCTTA,0.125 ± 0.057
4,ATAAGCTG,0.0487 ± 0.092
5,ATACAACC,-0.0388 ± 0.043
6,CACATTAG,-0.00967 ± 0.014
7,ACAATACC,0.247 ± 0.01
8,ATAATTAA,0.141 ± 0.023
9,CCCGTGTC,-0.222 ± 0.044
10,AAGCCGTG,-0.228 ± 0.057
11,TGGTGTAA,0.249 ± 0.037
12,CTCGTATC,0.0723 ± 0.026
13,ACCCAAAG,0.0519 ± 0.028
14,ATACTGCG,0.0194 ± 0.043
15,CCAACGCC,-0.0186 ± 0.026
16,ACTAGTAT,0.201 ± 0.067
17,GTTAGTTA,0.108 ± 0.058
18,CCCGCCCC,0.241 ± 0.1
19,CCCGTGCG,-0.206 ± 0.01
20,CCCTCCCA,0.325 ± 0.076
21,CAATAATA,0.233 ± 0.066
22,AAGGCAGA,-0.0447 ± 0.097
23,GTCATTAA,0.269 ± 0.035

row,Sequence,PBM 8-mer E-score
1,ATTGGGCC,-0.04 ± 0.093
2,GCGTGCAC,0.164 ± 0.039
3,CCACGTTA,0.3181 ± 0.0019
4,CCCACGCG,0.221 ± 0.031
5,AATAGTTG,0.256 ± 0.032
6,AGCCCACA,0.2403 ± 0.0014
7,AGCGAAAA,0.212 ± 0.006
8,GCATATGA,0.174 ± 0.045
9,GAACATGC,0.136 ± 0.0025
10,ATTACTAG,-0.0604 ± 0.047
11,AATGGTAT,0.157 ± 0.044
12,AGAAACAA,0.252 ± 0.0078
13,AATTAAGT,0.24 ± 0.005
14,TGTTTCAA,0.13 ± 0.063
15,AACAAGTA,-0.0361 ± 0.0029
16,AGAAACAT,0.0919 ± 0.038
17,GCTGGCGA,-0.207 ± 0.015
18,GGACACAA,0.238 ± 0.045
19,CCCACTCG,-0.168 ± 0.084
20,GCCCCGCA,0.0269 ± 0.056
21,ATCAATTC,0.0558 ± 0.082
